The record followed here is PubChem BioAssay (NCATS).

Where “and” joins values, the source holds several entries; their conditions need not be identical. Equal entries are not always repeated. Results filed as inconclusive are left out. Values without a mark were called inactive. Calls of active or inactive are those of the source. Calls follow the shape of the dose curve; as a rule, active = well fitted curve in the direction sought with a large enough effect; inconclusive = small, poorly fitted or top-dose-only effect, or another doubt; inactive = no such curve, though single readings can be large; an effect the other way counts as inactive or inconclusive.

Test [1] is described as follows: Viability qHTS for spleen associated tyrosine kinase inhibitor (SYKi) naive MV4-11 cells (AID 1963823). Also: nearly all actives have a fitted effect of over 40% in size. A digest of the protocol:
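Cells: MV4-11, SYK inhibitor naive, 500 per well. Treatment: library compounds, 72 hr, 37 C, 5% CO2. Read-out: CellTiter-Glo luminescence after 10 min RT.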
In general terms: In qHTS, concentration-response curves come from the screen itself.

Test [2] is described as follows: Viability qHTS for spleen associated tyrosine kinase inhibitor (SYKi) drug resistant MV4-11 cells (AID 1963824). Also: nearly all actives have a fitted effect of over 35% in size. A digest of the protocol: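 SYK inhibitor-resistant MV4-11 AML cells, 500 per well, added to predispensed compounds and incubated 72 hr at 37 C, 5% CO2. Viability measured by CellTiter-Glo luminescence after 10 min at room temperature.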
The nature of test [3]: Cellular viability qHTS for adrenocortical cancer (ACC) cell line SW-13 (AID 1963989). Also: nearly all actives have a fitted effect of over 65% in size.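 As to activity (max response): cells grown in serum-free medium with ITS supplement; % is scaled to controls: 0 for no effect and ±100 for the full control effect.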 The settings on record: SW-13 ACC cells viability, CellTiter-Glo, 48 h; activity (max response): active compounds read low. Put shortly: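 48 h treatment, SW-13 in ITS/DMEM serum-free; doses up to 46 uM; readout CellTiter-Glo luminescence; curve fit four-parameter logistic.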
Test [4] in a line: Cellular viability qHTS for adrenocortical cancer (ACC) cell line NCI-H295R (AID 1963990). Also: nearly all actives have a fitted effect of over 60% in size.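 As to activity change, negative = viability loss: 0% = DMSO only wells and -100% = full killing with cytotoxic reference compound.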 A digest of the protocol: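 Compound titrations (up to 46 uM final) are applied to NCI-H295R cultures for 48 h at 37C. Viable cell number is estimated by CellTiter-Glo signal, normalised to DMSO and doxorubicin controls.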
Potency is read from the fitted curve at half-maximal effect.

Regarding `C[C@@]1(c2ncncc2F)NC(=O)c2cc(-c3cn[nH]c3)ccc21`, the Potency in test [1] is 16.6 µM (active); in test [2] it was 20.9 µM (active). Also, in test [3], the activity (max response) was -10.1%. Besides, the Potency result in test [4] is “inactive”.
As for `c1ccc(Cn2c(-c3ccc(OCC(C4CCNCC4)n4c(-c5ccccc5)nc5ccccc54)cc3)nc3ccccc32)cc1` (centres undefined), the Potency is 5.25 µM (active) in test [1], 7.42 µM (active) in test [2], 25.1 µM (active) in test [3] and 7.08 µM (active) in test [4].
For `C=CCNC1=C2CC(C)CC(OC)C(O)C(C)/C=C(\C)C(OC(N)=O)C(OC)/C=C/C=C(\C)C(=O)NC(=CC1=O)C2=O` (centres undefined), in that order: 0.0934 µM (active), 0.332 µM (active), 3.16 µM (active) and 10 µM (active).
On to `CC(C)NCC(O)c1cc(O)cc(O)c1` (centres undefined), for which the Potency result in test [1], in test [2] and in test [4] was “inactive” throughout. For the same compound, in test [3], the activity (max response) is 13.2%.
On to `COc1cc2c(Oc3ccc4[nH]c(C)cc4c3F)ccnc2cc1OCC1(N)CC1`, for which the Potency is 4.17 µM (active) in test [1], 4.17 µM (active) in test [2], 11.2 µM (active) in test [3] and 10 µM (active) in test [4].
As for `Cc1c(NC(=O)c2cc(C(N)=O)nc3cc(F)ccc23)c(C(F)(F)F)nn1Cc1ccc(C(C)(C)C)cc1`, the Potency in test [1] was 20.9 µM (active); in test [2], 16.6 µM (active). In test [3], the activity (max response) was 8.86%. Besides, the Potency entry in test [4] was “inactive”.
The matching figures for `CCOc1ccc(Cc2cc([C@@H]3O[C@H](CO)[C@@H](O)[C@H](O)[C@H]3O)ccc2Cl)cc1`: “inactive”, 18.6 µM (active), -2.91% and “inactive”.
For `O=C(O)CCc1nc(-c2ccccc2)c(-c2ccccc2)o1`, in that order: “inactive”, “inactive”, -11.2% and “inactive”.
For the compound `CC(=O)[C@]1(O)Cc2c(O)c3c(c(O)c2[C@@H](O[C@H]2C[C@H](N)[C@H](O)[C@H](C)O2)C1)C(=O)c1ccccc1C3=O`, the Potency in test [1] was 0.075 µM (active); in test [2], 119 nM (active) and 83.3 nM (active); in test [3], 46.1 nM (active) and 2 µM (active); in test [4], 1.84 µM (active) and 2.24 µM (active).
For `Cc1[nH]cnc1CN1CCN(C(=O)N[C@@H](CC(C)C)C(=O)O)[C@@H](Cc2ccccc2)C1=O`, the Potency entry in test [1], in test [2] and in test [4] was “inactive” in each case. For the same compound, the activity (max response) in test [3] is 6.54%.
On to `CC(C)(C)CC(C)(C)c1ccc(O)c(-n2nc3ccccc3n2)c1`, for which the Potency result in test [1], in test [2] and in test [4] was “inactive” in each case. Further, the activity (max response) in test [3] was 4.68%.
Consider `CCN(CC)CC(=O)OCC(=O)[C@@]1(O)CC[C@H]2[C@@H]3CCC4=CC(=O)CC[C@]4(C)[C@H]3[C@@H](O)C[C@@]21C`, for which the Potency entry in test [1], in test [2] and in test [4] was “inactive” throughout. Also, in test [3], the activity (max response) was 11.9%.
With `COc1ccccc1C(=O)Nc1cc2c(cc1N1CCCCC1)n(C)c(=O)n2C`, the Potency in test [1] and in test [2] was 14.8 µM (active) throughout. The activity (max response) in test [3] is -17.1%. In test [4], the Potency result was “inactive”.
Regarding `Oc1cc(O)c2c(c1)O[C@H](c1ccc(O)c(O)c1)[C@H](O)C2`, the Potency result in test [1], in test [2] and in test [4] was “inactive” throughout. The activity (max response) in test [3] was 11.2%.
In the case of `CN[C@H](CC(C)C)C(=O)N[C@H]1C(=O)N[C@@H](CC(N)=O)C(=O)N[C@H]2C(=O)N[C@H]3C(=O)N[C@H](C(=O)N[C@H](C(=O)O)c4cc(O)cc(O)c4-c4cc3ccc4O)[C@H](O)c3ccc(c(Cl)c3)Oc3cc2cc(c3O[C@@H]2O[C@H](CO)[C@@H](O)[C@H](O)[C@H]2O[C@H]2C[C@](C)(N)[C@H](O)[C@H](C)O2)Oc2ccc(cc2Cl)[C@H]1O`, the Potency result in test [1], in test [2] and in test [4] was “inactive” each time. For the same compound, the activity (max response) in test [3] was -12.5%.
Consider `NCC[C@H](O)C(=O)N[C@@H]1C[C@H](N)[C@@H](O[C@H]2O[C@H](CN)[C@@H](O)[C@H](O)[C@@H]2O)[C@H](O)[C@@H]1O[C@H]1O[C@H](CO)[C@@H](O)[C@H](N)[C@@H]1O`, for which the viability (% of control) in test [1] is 113% [at 0.588 µM]. For the same compound, the viability, % of control in test [2] is 95% [at 0.588 µM]. Further, the activity (max response) in test [3] is 11.7%. Moreover, in test [4], the activity change, negative = viability loss is 7.11% [at 0.587 µM].
On to `CCOC(=O)c1cnc2c(cnn2CC)c1NN=C(C)C`, for which the Potency result in test [1], in test [2] and in test [4] was “inactive” in each case. For the same compound, the activity (max response) in test [3] was 7.42%.
As for `N#Cc1ccc(C2CCCc3cncn32)cc1` (centres undefined), the Potency entry in test [1], in test [2] and in test [4] was “inactive” each time. The activity (max response) in test [3] is -11.9%.
Turning to `CCNC(=O)NCc1cccc(Cl)c1`, the Potency result in test [1], in test [2] and in test [4] was “inactive” in each case. Further, the activity (max response) in test [3] was -4.81%.
As for `CC(C)(O)CS(=O)(=O)Nc1ccc2c(c1)CCN(C(=O)COc1cccnc1)C2`, the Potency in test [1] was 0.0209 µM (active); in test [2], 0.0295 µM (active); in test [3], 0.282 µM (active); in test [4] it was 0.112 µM (active).
As for `Cc1ccc(C(=O)C(=O)O)cc1C`, the Potency result in test [1], in test [2] and in test [4] was “inactive” throughout. The activity (max response) in test [3] was 1.9%.
